Fluorescence fold increase data for 60 compounds are collected here from PubChem BioAssay AID709 (SRMLSC, 2007).

Hit rate of the full screen: of about 65,000 compounds, about 3,600 (5.5%) were called active. The sample holds actives, similar compounds and a random draw of the others, so the mix is not that of the screen.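 How the source made its calls: active means at 10 µM, mean starting fluorescence two-fold or more over control wells; inactive means the rest.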 Where a SMILES comes first, the peptide text is derived from it. The star is where a group is joined. Bz = O=C(c1ccccc1)*

The assay in a line: intrinsic fluorescence of library compounds, ex339/em460 – biochemical, MLSMR library, data from DPM-DC assay, artefact control, profiling panel (AID 709).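 Further: signal is the first read of a kinetic run.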 The conditions noted are these: compound autofluorescence, ex339/em460 nm, NADH buffer; at 10 µM; hits give high values; 1 = no-compound wells, NADH background.
For `COc1ccc(C2CC(c3ccc(C)cc3)Nc3ncnn32)cc1` (stereo not given), the fluorescence fold increase is 1.03 (inactive). `CCCOC(=O)CC1C(=O)NCCN1Cc1ccc(F)cc1` (stereo not given): the fluorescence fold increase was 1.06 (inactive). In the case of `CCOc1ccccc1NC(=O)CCN1CCN(S(=O)(=O)c2ccc(OC)cc2)CC1`, the fluorescence fold increase is 1 (inactive). Take `CCCC(=O)Nc1cc(OCC)c(NC(=O)NC2CCCCC2)cc1OCC`: the fluorescence fold increase was 1.11 (inactive).

With `CCn1c(COc2ccccc2)nnc1SCC(=O)Nc1ccc2c(c1)OCCO2`, the fluorescence fold increase was 1.12 (inactive). On to `CCC(c1nnnn1Cc1ccco1)N(Cc1cc2cc(OC)ccc2[nH]c1=O)C1CCCCC1` (stereo not given), for which the fluorescence fold increase was 1.39 (inactive). Consider `Cc1ccc2oc(=O)c3cnn(CC(=O)N4CCCCCC4)c3c2c1`, for which the fluorescence fold increase is 1.04 (inactive). As for `COc1cc(OC)c(NC(=O)c2ccc(Br)o2)cc1Cl`, the fluorescence fold increase was 1.09 (inactive). As to `COc1ccccc1C1/C(=C(/O)c2ccc(OC(C)C)cc2)C(=O)C(=O)N1c1cc(C)on1` (stereo not given), the fluorescence fold increase is 1.06 (inactive). `CCc1ccccc1NC(=O)c1cccs1`: the fluorescence fold increase was 1.09 (inactive).

For `CC1(C)CC(=O)C=C(NCCCN2CCCC2=O)C1`, the fluorescence fold increase is 1.11 (inactive).

`O=C(COc1ccccc1)NCCc1nc2ccccc2[nH]1`: the fluorescence fold increase is 1.13 (inactive). Turning to `COc1ccc(Nc2oc(-c3ccccc3Cl)nc2C#N)cc1`, the fluorescence fold increase is 2.11 (active). Take `Cc1ccc(C(=O)NCCNS(=O)(=O)c2ccccc2)cc1`: the fluorescence fold increase is 1.02 (inactive). Regarding `Cc1ccc(CCn2c3c(c4ccccc42)CN(C)CC3)cn1`, the fluorescence fold increase was 1.12 (inactive). As for `C/C(=C\c1ccco1)C1Nc2cccc3cccc(c23)N1`, the figure is 1.19 (inactive); as for `O=C(NC(Cc1ccccc1)C(=O)N1CCCC1C(=O)O)c1ccccc1` (stereo not drawn) (Bz-Phe-Pro-OH; configuration not given here), 0.84 (inactive). As for `Cc1cccc(N=C2NC(=O)CS2)c1C`, the fluorescence fold increase is 1.01 (inactive). For `Cc1ccc(C(CC(=O)O)Nc2nc(N3CCCCC3)nc(N3CCCCC3)n2)cc1` (stereo not given), the fluorescence fold increase is 1.14 (inactive). The same measure for `CC(=O)Nc1ccc(S(=O)(=O)Nc2ccc(N3CCOCC3)c(F)c2)cc1`: 1.1 (inactive); for `CN(c1nc2ccccc2n2c(-c3ccco3)nnc12)S(=O)(=O)c1ccccc1`: 2.86 (active).

`Cc1nc2c(c(=O)n1Cc1ccco1)c1nc3ccccc3nc1n2Cc1ccccc1`: the fluorescence fold increase was 2.65 (active). `COc1cc(C2C(C#N)=C(N)Oc3n[nH]c(-c4ccccn4)c32)cc(OC)c1OC` (stereo not given): the fluorescence fold increase was 1.09 (inactive).

In the case of `Cc1ccnc(N2CCN(C(=O)CSc3nc4ccccc4nc3N3CCCCC3)CC2)c1`, the fluorescence fold increase is 1.18 (inactive). The same measure for `Cc1ccc2cc3cc(C(=O)N4CCCCCC4)oc3nc2c1`: 3.22 (active); for `CCCCOc1ccccc1/C=c1/sc2nc(-c3oc4ccccc4c3C)nn2c1=O`: 1.1 (inactive). As for `COC(=O)C(NC(C)=O)(Nc1nc2c(s1)CCCC2)C(F)(F)F` (stereo not given), the figure is 1.04 (inactive). As for `CCn1c(SCC(=O)NCC2CCCO2)nc2cc(S(=O)(=O)N3CCCCC3)ccc21` (stereo not given), the fluorescence fold increase was 1 (inactive). With `CCOc1ccccc1NC(=O)c1cc(S(=O)(=O)N2CCC3(CC2)OCCO3)ccc1F`, the fluorescence fold increase is 1.05 (inactive). `O=C(Nc1ccc(S(=O)(=O)N2CCCCC2)cc1)c1cnccn1`: the fluorescence fold increase was 1.14 (inactive). As to `COc1ccc(OC)c(-n2cc3c(=O)n(C)c(=O)n(C)c3c2)c1`, the fluorescence fold increase is 1.3 (inactive). As to `CCc1ccc2oc(-c3ccc(N)cc3)nc2c1`, the fluorescence fold increase is 2.12 (active). The same measure for `CN1CCN(Cc2c(O)ccc3c2oc(=O)c2ccccc23)CC1`: 1.15 (inactive); for `Cc1nc2ccccc2c(=O)n1CCCn1ccnc1`: 1.18 (inactive); for `CC(=O)Oc1cc2c(C(=O)NCCN3CCOCC3)c(C)oc2c2ccccc12`: 1.19 (inactive). Turning to `CCCOC(=O)Nc1sc2c(c1C(=O)OCC)CCC2`, the fluorescence fold increase is 1.1 (inactive). With `C#CCNc1nc(C(C)C)nc2c1nnn2Cc1ccccc1F`, the fluorescence fold increase was 1.04 (inactive). On to `N#Cc1c(N)n(CCOC(=O)c2ccc(Cl)cc2)c2nc3ccccc3nc12`, for which the fluorescence fold increase is 2.28 (active).

`CC(C)(C)OC(=O)c1c(N)n(CCCN2CCCC2=O)c2nc3ccccc3nc12`: the fluorescence fold increase was 3.76 (active). On to `COc1ccc(-c2nc(-c3ccccc3)no2)c(OC)c1`, for which the fluorescence fold increase is 1.12 (inactive). In the case of `Cc1ccc2[nH]c(=O)c(COC(=O)c3ccccn3)cc2c1`, the fluorescence fold increase is 1.42 (inactive). Turning to `O=C(Nc1ccc(Oc2ccccc2)cc1)c1ccco1`, the fluorescence fold increase is 1.11 (inactive). `COc1ccc(-c2noc(COc3ccc(Cl)c(C)c3)n2)cc1`: the fluorescence fold increase was 1.02 (inactive). In the case of `CCOC(=O)c1sc(NC(=O)C(CC)Sc2nccn2C)nc1C` (stereo not given), the fluorescence fold increase was 1.08 (inactive).

Regarding `CCC(CC)c1nnc(NS(=O)(=O)Cc2ccccc2)s1`, the fluorescence fold increase was 1.09 (inactive).

On to `Cc1ccc(NC(=O)c2nc[nH]c2C(=O)N2CCCCC2)c(C(=O)c2ccccc2)c1`, for which the fluorescence fold increase is 1.13 (inactive). As for `c1ccc2[nH]c(-c3nc4ccccc4[nH]3)nc2c1`, the figure is 2.21 (active); as for `Cc1cccc(-n2c(N)cc(=O)nc2SC(C)C(=O)NC2CCCCC2)c1` (stereo not given), 1.06 (inactive); as for `COc1ccc(-c2c3c(=O)n(C)c(=O)n(C)c3cn2NC(C)=O)cc1`, 2.81 (active). For `c1ccc(COc2nsnc2N2CCOCC2)cc1`, the fluorescence fold increase was 1.12 (inactive). Take `Cc1nc(N2CCN(c3ncccn3)CC2)c2oc3ccccc3c2n1`: the fluorescence fold increase is 1.16 (inactive).

Turning to `O=C(Nc1ccc(-c2nnc(-c3ccccc3)o2)cc1)C1CCCO1` (stereo not given), the fluorescence fold increase is 1.79 (inactive).

Regarding `CN(C)CCCn1c(N)c(C#N)c2nc(C#N)c(C#N)nc21`, the fluorescence fold increase is 3.35 (active).

Consider `Cc1occc1C(=O)Nc1nnc(-c2ccncc2)s1`, for which the fluorescence fold increase is 2.2 (active). Turning to `CC1(C)Cc2c(C#N)c(SCc3nc4ccccc4[nH]3)nc(N3CCOCC3)c2CO1`, the fluorescence fold increase is 1.39 (inactive). With `O=C(NC12CC3CC(CC(C3)C1)C2)N1CCCC(CO)C1` (stereo not given), the fluorescence fold increase was 1.11 (inactive). The same measure for `O=S(=O)(NCc1ccc2c(c1)OCO2)c1cccc2nsnc12`: 1.04 (inactive); for `CCC(=O)Nc1nc(OC)cc(OC)n1`: 1.16 (inactive).

Turning to `Cc1ccc(C(c2nnnn2CS(=O)(=O)c2ccc(C)cc2)N2CCC(C(N)=O)CC2)cc1` (stereo not given), the fluorescence fold increase is 1.03 (inactive). Turning to `COc1ccc(CC(=O)Nc2ccc(-c3nnc(-c4ccc(C)cc4)o3)cc2)cc1`, the fluorescence fold increase is 2.89 (active).
